Test results reported in PubChem BioAssay (NCI).
This is part of a sample that, as a whole, favours compounds with a hit. Of some 83,000 tested, about 20% had one in any assay.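 96-well plates, one dose, 48 hours. Percent growth reported; active if below 10.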 A number with no mark means an inactive call. Activity calls are given as the source filed them.

system: HL-60(TB) leukemia; assay: NCI-60 one-dose screen, 48 h (100 = growth as untreated, 0 = no growth, -100 = all killed); settings: 10 µM unless noted

Structure (SMILES) | growth
COc1ccc(C(=O)Nc2cccc(-c3cc(=O)c4c(OC)c(OC)c(OC)cc4o3)c2)cc1 | 44.8%
COc1cccc(NC(=O)c2sc3nc4c(cc3c2N)C(O)CCC4)c1 (stereo not given) | -16.8% (active)
CC(O)Cc1c[nH]c(=O)[nH]c1=O (stereo not given) | 103%
COc1ccc(NC(=O)c2sc3nc4c(cc3c2N)C(O)CCC4)cc1 (stereo not given) | 93.2%
O=C(Nc1cccc(-c2nc3ccccc3[nH]2)c1)c1cccc(NC(=O)c2ccco2)c1 | 88.9%
N#C/C(=C\c1ccc(-c2cc(C(F)(F)F)ccc2Cl)o1)c1nc(-c2ccco2)cs1 | 89.2%
O=C(O)CN1C(=O)c2cccc3cccc(c23)C1=O | 118%
COc1ccc(N=c2nc3sc4cc(Cl)ccc4n3c(N)c2C#N)cc1 | 119%
CCCC(CCC)NCC(O)c1cc(-c2ccc(C(F)(F)F)cc2)nc(C(F)(F)F)c1 (stereo not given) | -46.3% (active)
Cc1ncc(C(=O)Nc2ccc(CN3CCN(C)CC3)c(C(F)(F)F)c2)cc1C#Cc1cnc2cccnn12 | -28.2% (active)
N#Cc1c(-c2cccc(F)c2)cc(-c2cccnc2)[nH]c1=O | 98%
COc1ccc2nc3c(cc2c1)C(=O)CC(c1ccccc1)C3 (stereo not given) | -1.74% (active)
Cc1cc(Cl)ccc1Nc1nc(C(F)(F)F)ccc1C(=O)N/N=C/c1ccccc1Cl | 12.5%
O=C(O)/C=C/c1ccc2c(c1)CCC2 | 110%
COC(=O)Cc1nc(C#N)c(N(C)C)o1 | 99.5%
COc1ccccc1CNCCCN1C(=O)c2ccc3c4c(ccc(c24)C1=O)C(=O)N(CCCNCCCCNCCCN)C3=O | -54.4% (active)
CCCc1cc(=O)n2c(C(=O)Nc3ccccc3OC)c(C(=O)Nc3ccc(F)cc3)sc2n1 | 47.1% [30 µM]
Nc1ncnc2c1c(-c1ccc(Oc3ccccc3)cc1)nn2CC1SSCC1O (stereo not given) | -25.9% (active)
CCOC(=O)c1ccc[nH]1 | 79.7%
COc1cc2ncnc(NC3CCC(O)CC3)c2cc1OC (stereo not given) | 97.7%

Structure (SMILES) | growth
CCN(CC)CCCC(C)NCc1ccccc1 (stereo not given) | 105%
CC(=O)C[n+]1ccc(C)cc1Sc1ccccc1C | 109%
COc1ccc2c(c1)c(-c1nc(-c3cn(C)c4ncccc34)cs1)cn2CCO | 82.4%
C=CC(=O)N(C)[C@H]1C[C@H]2OC(C)(C1OC)n1c3ccccc3c3c4c(c5c6ccccc6n2c5c31)C(=O)NC4 (stereo not given in full) | -11.2% (active)
CCc1ccc(CNc2ccc(N3CCOCC3)c(C(=O)O)c2)cc1 | 100%
CN1CCN(c2ccc(C(=O)Nc3n[nH]c4ccc(Cc5cc(F)cc(F)c5)cc34)c(NC3CCOCC3)c2)CC1 | -57.1% (active)
Nc1nc(Cn2c(-c3nonc3N)nc3ccccc32)nc(N2CCCCC2)n1 | 82.2%
CCCCCC(=O)Oc1ccc(/C(=C(/C)Cc2ccc(OC)cc2)c2ccc(OCCCN(C)C)cc2)cc1 | 62%
CN1CCN(CCCOc2ccc3nc(Nc4ccc(Cl)c(C(F)(F)F)c4)ccc3c2)CC1 | 63.7%
COc1ccc(Nc2cc(NC(=O)CNc3cc(OC)c(Cl)c(OC)c3Cl)ncn2)cc1 | 75.1%
CCN(CC)S(=O)(=O)c1ccc(S(=O)(=O)N2CCC[C@@H](C(=O)N3CCN(c4nc(C(C)C)no4)CC3)C2)cc1 | 68.5%
Nc1ccccc1-c1cc2c(c3c1[nH]c1ccccc13)CCCCC2 | 91.6%
O=C(Oc1ccccc1)c1cc(O)c(O)c(O)c1 | -5.58% (active)
c1cc(OCCN2CCCCCC2)ccc1CNc1ccc2nc(CCC3CCCCC3)[nH]c2c1 | 22.9%
O=S(=O)(O)C(C(I)I)S(=O)(=O)O | 109%
CCOC(=O)/C=C/C(=O)[C@H](CC(C)C)NC(=O)[C@H](Cc1ccccc1)NC(=O)OCc1ccccc1 | 25.9%
O=C(c1c[nH]c2ccccc12)C(Sc1nc2ccccc2c(=O)[nH]1)c1ccccc1 (stereo not given) | 93.1%
CCC(C)Nc1ccc(N)cc1 (stereo not given) | -9.29% (active)
CC(=O)O[C@]1(C(C)=O)CC[C@H]2[C@@H]3C=C(Cl)C4=CC(=O)CC[C@]4(C)[C@H]3CC[C@@]21C | 104%
Cc1cc([N+](=O)[O-])ccc1NC(=O)c1ccc2c(c1)nc(-c1ccccc1)n2C1CCCCC1 | 64.7%
